Laboratory results: ChEMBL document CHEMBL4888484, “Replenishing the malaria drug discovery pipeline: Screening and hit evaluation of the MMV Hit Generation Library 1 (HGL1) against asexual blood stage Plasmodium falciparum ,using a nano luciferase reporter read-out” (2022)
Screen size: about 150,000 compounds; about 540 (0.36%) showed an effect of 50% or more. This excerpt belongs to a sample that is enriched for strong results.

The molecules below were run on Plasmodium falciparum (assay: Primary screen in NF54 nanoGlo assay, in single point, at 2uM, 72h; a lower Z score goes with more inhibition). Conditions: timepoint 72 hour.
Format: functional, Erythrocyte

| SMILES | % Inhibition [%] | Z score |
| --- | --- | --- |
| CCOc1ccc(Nc2c3ccccc3nc3ccccc23)cc1 | 81 | -10.53 |
| CCOC(=O)C1(C(=O)NCc2cc(C)on2)CCCC1 | 7 | -0.84 |
| COc1cccc(S(=O)(=O)N2CCCN(Cc3ccncc3)[C@H](c3ccccc3)CC(=O)NCC2)c1 | 92 | -7.9 |
| COc1cccc(NC(=O)Cn2ccc3ccc(-c4nnc(C)o4)cc32)c1 | 7 | -0.81 |
| CCC(=O)Nc1cc(NC(=O)N(CC)CC2CCOCC2)ccc1OC | -8 | 1.44 |
| Cc1ccc(CNC[C@H](O)c2cccnc2)c(Br)c1 | 7 | -0.68 |
| FC(F)(F)[C@H]1CCCN(c2nc(-c3cccnc3)nc3ccccc23)C1 | 8 | -0.64 |
| CC1(C)C2CCC1(C)C(OC(=O)CN1CCCCCC1)C2 (stereo not drawn) | 0 | -0.02 |
| Cc1c2c(=O)n(-c3nc4ccccc4s3)n(CC(=O)Nc3ccc(F)cc3)c2cc(=O)n1CCCN1CCOCC1 | -30 | 3.47 |
| COc1cccc(CN2CC[C@H]3C(=O)NCCCCCCN(Cc4ccncc4)[C@@H]3C2)n1 | -5 | 0.65 |
| CC(=O)c1ccc(S(=O)(=O)NC2(C(F)(F)F)CCOCC2)cc1 | -12 | 1.89 |
| CC(C)n1ccnc1CN1CCC[C@@](O)(CNC(=O)N2CCCCC2)CC1 | -5 | 0.65 |
| Cc1ccc2c(NC(=O)NCC3(CO)CCC3)cccc2n1 | -9 | 1.22 |
| O=C(Nc1cc(N2CCCS2(=O)=O)ccc1O)c1cccc(Oc2cccc(C(F)(F)F)c2)c1 | 99 | -18.11 |
| Fc1cc(Cl)ccc1OC[C@@H]1CCCN2CCCC[C@H]12 | 17 | -2.29 |
| CN(C)c1ccccc1NC(=O)N[C@H]1CCS(=O)(=O)C1 | -11 | 1.66 |
| Cn1nc2c(c1C(=O)NCc1csc(N)n1)CCCC2 | 5 | -0.77 |
| CC1(C(=O)Nc2n[nH]c3cc(F)ccc23)CC2CCC1O2 (stereo not drawn) | -7 | 1.08 |
| C[C@@H](CN1CCOCC1)NC(=O)c1cccc2c1C(=O)OC2(C)C | 2 | -0.36 |
| CC[C@H]1CN2C=NC(N3CCN(C(=O)Nc4cc(F)cc(F)c4)CC3)=CC2=N1 | 68 | -4.25 |
| CC1CCCC(C)N1S(=O)(=O)c1ccc(NC(=O)CCC(=O)c2ccc3c(c2)OCCO3)cc1 (stereo not drawn) | -4 | 0.64 |
| COc1ccccc1C(=O)C(=O)NC1CC(C)(C)NC(C)(C)C1 | -6 | 0.73 |
| NS(=O)(=O)c1cnc(N[C@H]2CCc3ccc(F)cc32)s1 | -3 | 0.33 |
| CCCCNC(=O)c1ccc(CN2C(=O)CCn3nccc32)cc1 | 18 | -2.08 |
